Efflux pump inh = antifungal efflux pump inhibition, Nile Red retention; 0.44% of 330,000 active; S. cerevisiae Candida pump triplex; inhibition, % at 10 µM;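 active means plate passing quality check with inhibition over a set limit, or well fluorescence over plate mean plus 4 SD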;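 further: Nile Red retained in pooled yeast measured as flow cytometry median fluorescence; higher means more Nile Red kept so more efflux inhibition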
PolyA inh = inhibitors of polyadenylation in S. cerevisiae. S. cerevisiae SKY197-pL101 polyadenylation reporter, beta-gal luminescence; efflux-impaired pdr1/pdr3 knockout yeast; score 100 = 6 SD above DMSO. activity score, % at 12 µM. 0.02% of 300,000 active. AID 1875;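 active means lowest replicate activity score at least 50, where 100 means six control SD above control mean; inconclusive means lowest score under 50 but half or more replicates reach 50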;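 further: yeast exposed to compound for 9 h at 30 °C; higher score means more reporter readthrough which indicates perturbed polyadenylation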
NLRP3 yeast inh = inhibitors of NALP3 inflammasome in yeast | AID 2825 | 0.39% of 330,000 active | Yeast reconstituted NLRP3/ASC/caspase-1, beta-gal luminescence, 24 h | inhibition, % at 10 µM;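 active means inhibition of 50% or more; inactive means inhibition below 50%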
JMJD2C inh = human JMJD2C demethylase inhibition. GST-JMJD2C(1-420) H3K9me3 demethylation, DELFIA europium. inhibition, % at 2.35 µM. 0.069% of 330,000 active. AID 2099;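 active means more than half of a compound's replicate wells show inhibition beyond 50%, single wells judged on their own value; inconclusive means some, but no more than half, of replicates pass 50% inhibition; inactive means no replicate passes 50% inhibition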;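 further: signal counts dimethyl H3K9 product captured on neutravidin plate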
Target sequence (Q9H3R0 1-420 limits assumed): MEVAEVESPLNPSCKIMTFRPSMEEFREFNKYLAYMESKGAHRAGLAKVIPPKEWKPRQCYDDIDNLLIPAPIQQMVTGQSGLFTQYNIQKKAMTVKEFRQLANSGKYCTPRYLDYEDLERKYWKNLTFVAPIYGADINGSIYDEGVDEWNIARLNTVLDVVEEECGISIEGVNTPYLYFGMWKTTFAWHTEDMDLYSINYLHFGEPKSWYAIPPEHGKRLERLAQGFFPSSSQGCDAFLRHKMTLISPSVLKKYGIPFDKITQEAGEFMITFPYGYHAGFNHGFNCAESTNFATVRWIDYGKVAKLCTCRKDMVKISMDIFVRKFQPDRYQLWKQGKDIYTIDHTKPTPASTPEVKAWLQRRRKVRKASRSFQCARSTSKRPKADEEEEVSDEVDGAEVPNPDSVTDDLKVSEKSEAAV
NALP1 inh = blocks the NALP1 inflammasome reconstituted in yeast; S. cerevisiae NALP1/ASC/caspase-1 growth, X-gal OD620, 72 h; inhibition, % at 10 µM; 0.61% of 280,000 active; in the data active means inhibition mostly above about 24%, no sharp cut-off; inactive means mostly below about 32%
HDAC3 inh = inhibitors of human histone deacetylase 3. O15379. 0.15% of 320,000 active. inhibition, % at 8.3 µM. recombinant HDAC3, fluorogenic peptide/trypsin coupled, fluorescence. AID 2718; in the data active means inhibition above about 26%, passing the limit was not always enough; inconclusive means no clear call, values can overlap the other calls
Yeast cmpd fluor = counter-screen for efflux pump inhibitors: compound fluorescence; AID 588517; S. cerevisiae AD/pABC3, flow cytometry; 4% of 1,700 active; shares compounds with Efflux pump inh; fluorescence ratio to DMSO, % at 10 µM;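 active means fluorescence ratio to DMSO above its plate's cutoff, the plate mean ratio plus 5 SD, cut at about 210% in these data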;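 further: unstained yeast with no Nile Red so the signal is compound autofluorescence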
CaMdr1 efflux inh = Candida Mdr1 efflux pump inhibition | shares compounds with Efflux pump inh | S. cerevisiae AD/CaMDR1, Nile Red efflux, flow cytometry | inhibition, % at 10 µM | 1% of 1,700 active | AID 588518; in the data active means inhibition above about 26%;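 further: higher means more Nile Red retained so more efflux inhibition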
Cdr2 pump inh = blocks the Candida albicans Cdr2 efflux pump in yeast. shares compounds with Efflux pump inh. S. cerevisiae AD/CaCDR2, Nile Red retention, flow cytometry. Nile Red retention ratio vs DMSO, % at 10 µM. 4% of 1,700 active. AID 588520; in the data active means Nile Red retention ratio vs DMSO above about 190%;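 further: higher ratio means more blocking of Cdr2 efflux of the dye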
CaCdr1 efflux inh = Candida Cdr1 efflux pump inhibition; shares compounds with Efflux pump inh; S. cerevisiae AD/CaCDR1, Nile Red efflux, flow cytometry; inhibition, % at 10 µM; 1% of 1,700 active; AID 588522;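 active means inhibition above the screen-wide mean plus twice its standard deviation, cut at about 32% in these data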
Numbers stand for hits. Rows were chosen to be rich in hits. Some 1.5% of all compounds tested hit in one or more screens of this group.

Screening CC(C)COC(=O)c1ccccc1N1C(=O)C2C3CCC(C3)C2C1=O (centres undefined) returned Efflux pump inh 12.6, PolyA inh inactive, NLRP3 yeast inh inactive, JMJD2C inh inactive, NALP1 inh inactive, HDAC3 inh inactive, Yeast cmpd fluor inactive, CaMdr1 efflux inh inactive, Cdr2 pump inh inactive and CaCdr1 efflux inh inactive.
`Cc1ccc2c(nc3s/c(=C\c4ccc(-c5ccccc5C(=O)O)o4)c(=O)n32)c1C` gave Efflux pump inh 0.7, PolyA inh inactive, NLRP3 yeast inh inactive, JMJD2C inh inactive, NALP1 inh inactive, HDAC3 inh inactive, Yeast cmpd fluor inactive, CaMdr1 efflux inh inactive, Cdr2 pump inh inactive and CaCdr1 efflux inh inactive.
O=C(NCc1ccc2c(c1)OCO2)c1cccc(C(=O)NCc2ccc3c(c2)OCO3)c1 was read as Efflux pump inh inactive, PolyA inh inactive, NLRP3 yeast inh inactive, JMJD2C inh inactive, NALP1 inh inactive and HDAC3 inh inactive.
Screening CCOC(=O)Cc1nnc(NC(=O)CSc2nnc3c4ccccc4n(C(C)C)c3n2)s1 returned Efflux pump inh inactive, PolyA inh inactive, NLRP3 yeast inh inactive, JMJD2C inh inactive, NALP1 inh inactive and HDAC3 inh inactive.
`O=C(CSc1nnc(CNC(=O)c2cccs2)o1)Nc1ccc(F)cc1F` gave Efflux pump inh inactive, PolyA inh inactive, NLRP3 yeast inh inactive, JMJD2C inh inactive, NALP1 inh inactive and HDAC3 inh inactive.
Screening Cc1ccc(S(=O)(=O)Nc2cc(C)c(O)c(Sc3n[nH]c(C)n3)c2)cc1 returned Efflux pump inh inactive, PolyA inh inactive, NLRP3 yeast inh inactive, JMJD2C inh inactive, NALP1 inh inactive, HDAC3 inh inactive, Yeast cmpd fluor inactive, CaMdr1 efflux inh inactive, Cdr2 pump inh inactive and CaCdr1 efflux inh inactive.
`Cc1cc(C(=O)NCC(=O)OCC(=O)N(C(C)C)C(C)C)ccc1[N+](=O)[O-]` gave Efflux pump inh inactive, PolyA inh inactive, NLRP3 yeast inh inactive, JMJD2C inh inactive, NALP1 inh inactive and HDAC3 inh inactive.
Screening CCN(Cc1nc2cc(Cl)ccc2c(=O)[nH]1)C(=O)c1cccc(OCc2c(C)noc2C)c1 returned Efflux pump inh 1.6, NLRP3 yeast inh inactive, JMJD2C inh inactive, HDAC3 inh inactive, Yeast cmpd fluor inactive, CaMdr1 efflux inh inactive, Cdr2 pump inh inactive and CaCdr1 efflux inh inactive.
O=c1c2ccccc2nnn1Cc1ccccn1 was read as Efflux pump inh 8.2, PolyA inh inactive, NLRP3 yeast inh inactive, JMJD2C inh inactive, NALP1 inh inactive, HDAC3 inh inactive, Yeast cmpd fluor inactive, CaMdr1 efflux inh inactive, Cdr2 pump inh inactive and CaCdr1 efflux inh inactive.
O=C(CN(c1ccc(Cl)c(C(F)(F)F)c1)S(=O)(=O)c1ccccc1)N1CCOCC1 was read as Efflux pump inh 0.7, PolyA inh inactive, NLRP3 yeast inh inactive, JMJD2C inh inactive, NALP1 inh inactive, HDAC3 inh inactive, Yeast cmpd fluor inactive, CaMdr1 efflux inh inactive, Cdr2 pump inh inactive and CaCdr1 efflux inh inactive.
Screening O=C(O)c1ccc(-c2ccc(/C=c3/sc4nc5ccccc5n4c3=O)o2)cc1Cl returned Efflux pump inh 0.8, PolyA inh inactive, NLRP3 yeast inh inactive, JMJD2C inh inactive, NALP1 inh inactive, HDAC3 inh inactive, Yeast cmpd fluor inactive, CaMdr1 efflux inh inactive, Cdr2 pump inh inactive and CaCdr1 efflux inh inactive.
`COc1ccc(-c2cc(C(F)(F)F)n3nc(C(=O)N(C)Cc4ccccc4)cc3n2)cc1OC` gave Efflux pump inh 1.4, PolyA inh inactive, NLRP3 yeast inh inactive, JMJD2C inh inactive, NALP1 inh inactive, HDAC3 inh inactive, Yeast cmpd fluor inactive, CaMdr1 efflux inh inactive, Cdr2 pump inh inactive and CaCdr1 efflux inh inactive.
COc1ccc2noc3c2c1C(=O)c1ccccc1-3 was read as Efflux pump inh 0.9, PolyA inh inactive, NLRP3 yeast inh inactive, JMJD2C inh inactive, Yeast cmpd fluor inactive, CaMdr1 efflux inh inactive, Cdr2 pump inh 197 and CaCdr1 efflux inh inactive.
`Cc1ccc(C)c(OCC(=O)NCC(c2ccco2)N2CCCCC2)c1` (centres undefined) gave Efflux pump inh inactive, PolyA inh inactive, NLRP3 yeast inh inactive, JMJD2C inh inactive and HDAC3 inh inactive.
For CCCCC1(C(=O)OCC)CC(CSC(=N)N)OC1=O (centres undefined) the results were Efflux pump inh 0.6, PolyA inh inactive, NLRP3 yeast inh inactive, JMJD2C inh inactive, NALP1 inh inactive, HDAC3 inh inactive, Yeast cmpd fluor inactive, CaMdr1 efflux inh inactive, Cdr2 pump inh inactive and CaCdr1 efflux inh inactive.
For O=C(C=C=Nc1ccccc1)C(=O)N=C=Cc1ccccc1 the results were Efflux pump inh inactive, PolyA inh inactive, NLRP3 yeast inh inactive, JMJD2C inh inactive and NALP1 inh inactive.
O=C(NC1CCCCCC1)c1c(O)nc2sccn2c1=O was read as Efflux pump inh inactive, PolyA inh inactive, NLRP3 yeast inh inactive and JMJD2C inh inactive.
`O=C(Nc1ccnc(-c2cccnc2)n1)c1cccs1` gave Efflux pump inh inactive, PolyA inh inactive, NLRP3 yeast inh inactive, JMJD2C inh inactive, NALP1 inh inactive and HDAC3 inh inactive.
CCN(Cc1nc2cc(Cl)ccc2c(=O)[nH]1)C(=O)c1cccc(NC(=O)c2cccs2)c1 was read as Efflux pump inh inactive, NLRP3 yeast inh inactive, JMJD2C inh inactive and HDAC3 inh inactive.
`CC(/C=C/c1ccccc1)=N\Nc1nc(C)cc(C)n1` gave Efflux pump inh 5.5, PolyA inh inactive, NLRP3 yeast inh inactive, JMJD2C inh inactive, NALP1 inh inactive, HDAC3 inh inactive, Yeast cmpd fluor inactive, CaMdr1 efflux inh inactive, Cdr2 pump inh inactive and CaCdr1 efflux inh inactive.
For COc1ccc(CNC(=O)COC(=O)c2cc3ccccc3o2)cc1 the results were NLRP3 yeast inh inactive.
`CCN(CCO)Cc1csc2ccccc12` gave Efflux pump inh inactive, PolyA inh inactive, NLRP3 yeast inh inactive, JMJD2C inh inactive, NALP1 inh inactive and HDAC3 inh inactive.
Screening CCN1CCN(C2=CC3=CC(=C(C#N)C#N)CCC3CC2)CC1 (centres undefined) returned NALP1 inh inactive, Yeast cmpd fluor inactive, CaMdr1 efflux inh inactive, Cdr2 pump inh 203.4 and CaCdr1 efflux inh inactive.
